From PubChem BioAssay (NCI) come the findings set out here.

Common to all, as to test: NCI-60 one-dose screen, 48 h (100 = growth as untreated, 0 = no growth, -100 = all killed)
The test system of one assay is NCI-H23 lung. The conditions noted are these: 10 µM unless noted.
Another assay deals with NCI-H226 lung. The conditions noted are these: 10 µM unless noted.
The test system of the next assay is NCI-H322M lung. The conditions noted are these: 10 µM unless noted.
A further assay concerns HOP-62 NSCLC. The conditions noted are these: 10 µM unless noted.
Another assay deals with NCI-H460 lung. The conditions noted are these: 10 µM unless noted.
The test system of a further assay is HOP-92 NSCLC. To be noted: 10 µM unless noted.
The next assay relates to NCI-H522 lung. To be noted: 10 µM unless noted.
A further assay relates to A549/ATCC NSCLC. To be noted: 10 µM unless noted.
The subject of the next assay is 786-0 renal. The conditions noted are these: 10 µM unless noted.
The next assay relates to COLO 205 colon. To be noted: 10 µM unless noted.
Another assay deals with DU-145 prostate. To be noted: 10 µM unless noted.
For a further assay, the system named is K-562 leukemia. To be noted: 10 µM unless noted.
The subject of a further assay is MALME-3M melanoma. The conditions noted are these: 10 µM unless noted.
The test system of the next assay is MDA-MB-231 breast. To be noted: 10 µM unless noted.
The next assay deals with RXF 393 renal. The conditions noted are these: 10 µM unless noted.
Another assay has as its system SF-268 CNS. The conditions noted are these: 10 µM unless noted.
Another assay concerns SF-295 CNS. The conditions noted are these: 10 µM unless noted.
Another assay relates to SF-539 CNS. The conditions noted are these: 10 µM unless noted.
The next assay deals with UACC-257 melanoma. The conditions noted are these: 10 µM.
A further assay deals with M14 melanoma. To be noted: 10 µM unless noted.

About 83,000 compounds went through this panel and 20% of them were active in at least one assay; those are over-represented in the sample as a whole.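 Cells were grown in 96-well plates and exposed to the test compound at a single concentration for 48 hours; results are reported as percent growth, with values below 10 considered active.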 A number with no mark means an inactive call. Calls of active or inactive are those of the source.

Consider `COc1cc(-c2noc(C[C@@H](NC(=O)OCc3ccccc3)C(C)C)n2)cc(OC)c1OC`, for which the growth is 96.9% with NCI-H23 lung; 101% in the assay on NCI-H226 lung; 92.3% with NCI-H322M lung; 94.4% in the assay on HOP-62 NSCLC; 102% with NCI-H460 lung; 88.3% with HOP-92 NSCLC. In addition, the growth in the assay on NCI-H522 lung was 92.1%; with A549/ATCC NSCLC it was 100%; in the assay with 786-0 renal it was 101%; with COLO 205 colon, 117%; with DU-145 prostate, 108%; in the assay on K-562 leukemia, 94.4%. The growth in the assay with MALME-3M melanoma was 94.4%; with MDA-MB-231 breast, 92.1%; in the assay on RXF 393 renal, 102%; in the assay on SF-268 CNS, 97.5%; in the assay on SF-295 CNS, 105%; with SF-539 CNS, 102%. For the same molecule, the growth is 98.5% in the assay with UACC-257 melanoma and 100% in the assay with M14 melanoma.

On to `Cc1cc(-c2ccc3nc(N)sc3c2)nc2ccc3[nH]ncc3c12`, for which the growth with NCI-H23 lung is 39.4%; in the assay on NCI-H226 lung it was 53%; in the assay with NCI-H322M lung, 67.1%; in the assay on HOP-62 NSCLC, 31.6%; in the assay with NCI-H460 lung, 14%; with HOP-92 NSCLC it was 36.2%. For the same molecule, the growth with NCI-H522 lung is 6.95% (active); in the assay on A549/ATCC NSCLC, 45.4%; in the assay with 786-0 renal it was 64.8%; in the assay with COLO 205 colon it was 12.5%; with DU-145 prostate, 48.1%; with K-562 leukemia, 21.1%. For the same molecule, the growth in the assay on MALME-3M melanoma was 33.4%; in the assay with MDA-MB-231 breast, 46.2%; in the assay with RXF 393 renal, 47%; in the assay on SF-268 CNS, 49.5%; in the assay with SF-295 CNS it was 29.2%; in the assay on SF-539 CNS, 20.9%. Also, the growth in the assay with UACC-257 melanoma is 46.4%; in the assay on M14 melanoma it was 19.7%.

As for `COc1cc2oc(-c3cccc(NC(=O)c4cc(NC(=O)[C@H](C)N)ccc4Cl)c3)cc(=O)c2c(OC)c1OC`, the growth was 91.5% in the assay on NCI-H23 lung; 86% in the assay with NCI-H226 lung; 104% with NCI-H322M lung; 105% in the assay with HOP-62 NSCLC; 99.8% in the assay on NCI-H460 lung; 17.2% in the assay on HOP-92 NSCLC. In addition, the growth is 94.9% with NCI-H522 lung; 96.3% in the assay on A549/ATCC NSCLC; 91.7% in the assay on 786-0 renal; 101% in the assay on COLO 205 colon; 95.2% in the assay with DU-145 prostate; 78.8% in the assay on K-562 leukemia. For the same molecule, the growth was 111% in the assay on MALME-3M melanoma; 82.4% with MDA-MB-231 breast; 84.8% in the assay with RXF 393 renal; 92.2% in the assay on SF-268 CNS; 92.3% with SF-295 CNS; 91.1% with SF-539 CNS. The figures for the growth in the assay with UACC-257 melanoma and in the assay on M14 melanoma were 129% and 115%, respectively.

In the case of `Oc1ccc(CSc2nnc(-c3ccc(Oc4ccccc4)cc3)n2-c2ccccc2)c2cccnc12`, the growth with NCI-H23 lung is 21.3%; in the assay with NCI-H226 lung, 18.9%; in the assay on NCI-H322M lung it was 18.3%; in the assay on HOP-62 NSCLC, 15%; in the assay on NCI-H460 lung it was 0.254% (active); with HOP-92 NSCLC, 10.5%. Further, the growth is 15% in the assay with NCI-H522 lung; 11.8% in the assay with A549/ATCC NSCLC; 21.6% with 786-0 renal; 27.7% with COLO 205 colon; 26.5% in the assay on DU-145 prostate; 15.3% with K-562 leukemia. For the same molecule, the growth is 11.9% with MALME-3M melanoma; 35.8% in the assay with MDA-MB-231 breast; 21.5% in the assay on RXF 393 renal; 22.3% in the assay on SF-268 CNS; 0.102% (active) with SF-295 CNS; 2.32% (active) in the assay on SF-539 CNS. Also, the growth is 0.403% (active) with UACC-257 melanoma and -4.33% (active) with M14 melanoma.

Regarding `CCOC(=O)/C(F)=C/C1CC1C1CCCCC1` (stereo not given), the growth with NCI-H23 lung is 97.4%; in the assay with NCI-H226 lung, 104%; in the assay with NCI-H322M lung, 105%; in the assay on HOP-62 NSCLC it was 122%; in the assay on NCI-H460 lung, 104%; in the assay on HOP-92 NSCLC it was 83.1%. Besides, the growth was 103% in the assay with NCI-H522 lung; 104% in the assay on A549/ATCC NSCLC; 102% in the assay on 786-0 renal; 110% with COLO 205 colon; 105% in the assay with DU-145 prostate; 117% in the assay with K-562 leukemia. Also, the growth with MALME-3M melanoma was 97.9%; in the assay on MDA-MB-231 breast, 98.6%; with RXF 393 renal, 108%; with SF-268 CNS, 102%; in the assay on SF-295 CNS, 103%; with SF-539 CNS, 94.3%. Also, the growth in the assay on UACC-257 melanoma is 120%; in the assay with M14 melanoma it was 98.9%.

As to `Cc1cnc2nc(NN)[nH]n12`, the growth in the assay on NCI-H23 lung was 104%; in the assay with NCI-H226 lung it was 93.4%; in the assay on NCI-H322M lung, 100%; with HOP-62 NSCLC, 93%; in the assay on NCI-H460 lung, 103%; in the assay on HOP-92 NSCLC, 100%. The growth was 93.1% in the assay on NCI-H522 lung; 99.2% with A549/ATCC NSCLC; 103% in the assay on 786-0 renal; 101% in the assay with COLO 205 colon; 109% in the assay on DU-145 prostate; 103% in the assay with K-562 leukemia. Also, the growth in the assay on MALME-3M melanoma is 102%; in the assay on MDA-MB-231 breast, 106%; with RXF 393 renal, 119%; in the assay with SF-268 CNS, 99.8%; in the assay with SF-295 CNS, 95.2%; with SF-539 CNS, 100%. Further, the growth with UACC-257 melanoma and with M14 melanoma was 101% throughout.

On to `O=S(=O)(Nc1cc(Cl)c(F)c(Cl)c1)c1ccc(-c2cnc(C3CC3)o2)cc1`, for which the growth with NCI-H23 lung was 45.3%; with NCI-H226 lung, 49.4%; in the assay with NCI-H322M lung, 49.9%; with HOP-62 NSCLC, 36.2%; in the assay with NCI-H460 lung, 16.5%; in the assay with HOP-92 NSCLC, 63%. The growth with NCI-H522 lung was 32.8%; with A549/ATCC NSCLC, 41.5%; with 786-0 renal, 43.5%; in the assay with COLO 205 colon it was 8.82% (active); in the assay with DU-145 prostate, 24.4%; with K-562 leukemia it was 15%. For the same molecule, the growth was 55% in the assay with MALME-3M melanoma; 56.2% in the assay with MDA-MB-231 breast; 5.28% (active) with RXF 393 renal; 73.9% with SF-268 CNS; 16.8% with SF-295 CNS; 19.2% in the assay with SF-539 CNS. Besides, the growth in the assay with UACC-257 melanoma was 70.3%; in the assay with M14 melanoma, 23%.
